The list is not random: actives were taken first. Their share in the collection is about 6.8%.
T cruzi growth: blocks T. cruzi growth in NIH3T3 culture; T. cruzi beta-gal in NIH3T3, GalScreen luminescence, 90 h; inhibition, % at 8.34 µM; 77,000 compounds, 5.9% hits; AID 624255;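 active = mean inhibition above about 93%, with at least 55% of replicates each passing it, limit read from the data, passing the limit was not always enough; inconclusive = only one of those two conditions holds; inactive = neither condition holds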
Pf Dd2 inh: P. falciparum Dd2 growth inhibition. SYBR Green, 72 h; active compounds read low. activity change, % at 10 µM. 94,000 compounds, 2.3% hits. AID 1159554; in the data active = activity change below about -80%; inconclusive = no clear call, values can overlap the other calls
C diff growth: blocks growth of Clostridium difficile; 86,000 compounds, 0.25% hits; Clostridium difficile clinical isolate growth, OD600, 24 h; active compounds read low; growth activity, negative = inhibition, % at 16 µg/mL (by protocol);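 active = mean growth activity at or below -80% and every replicate also at or below -80%; inconclusive = mean at or below -80% but some replicate above -80%; inactive = mean growth activity above -80%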;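 also: 0% = DMSO wells and -100% = levofloxacin 16 µg/mL wells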
The depositor's hits bear a star; ? = inconclusive; / = no result given; ! = not active in a repeat.

SMILES | T cruzi growth | Pf Dd2 inh | C diff growth
Cc1cccc(-c2ccc([C@@H]3[C@H](CO)N4CCCCN(CCC(F)(F)F)C[C@@H]34)cc2)c1 | 84 | -81* | 21
O=S(=O)(c1ccccc1)N1CCCCN2[C@@H](CO)[C@H](c3ccc(-c4cncnc4)cc3)[C@@H]2C1 | 21 | 20 | 1
Cc1ccccc1-c1ccccc1[C@H]1[C@@H](C#N)N(C(=O)c2ccccc2)[C@@H]1CO | / | -93* | 4
C[C@H](CO)N1C[C@H](C)[C@H](CN(C)C(=O)Nc2ccc(F)cc2)Oc2ncc(-c3cccc(C(F)(F)F)c3)cc2C1=O | 109* | -39 | 65
COc1cccc(NC(=O)Nc2ccc3c(c2)C(=O)N(C)[C@H]2CC[C@@H](CC(=O)O)O[C@H]2CO3)c1 | 63 | -71 | 0
CO[C@H]1CN(C)C(=O)c2cc(NC(=O)C3CC3)ccc2OC[C@@H](C)N(C(=O)c2cnccn2)C[C@@H]1C | -44 | 32 | /
CC(C)C#Cc1cnc2c(c1)C(=O)N([C@@H](C)CO)C[C@H](C)[C@@H](CN(C)C(=O)Nc1ccc(F)cc1)O2 | -13 | -44 | -3
Cc1noc(C)c1S(=O)(=O)Nc1cccc2c1O[C@@H](CN(C)C(=O)NC(C)C)[C@@H](C)CN([C@@H](C)CO)C2=O | -140 | 24 | -1
COCc1cn([C@@H]2C[C@@H]3O[C@H](CO)CC[C@@H]3O[C@@H]2CCc2ccc(-c3ccc(OC)cc3)cc2)nn1 | / | -94* | -29
CNC(=O)C[C@@H]1CC[C@H]2[C@H](COc3ccc(NC(=O)C(C)C)cc3C(=O)N2C)O1 | -10 | 19 | -1
O=C(NC[C@@H]1[C@H](c2ccccc2)[C@@H](CO)N1C(=O)Cc1ccncc1)C1CCC1 | 5 | 1 | 0
C/C=C/c1ccc(C2[C@H]3CNC[C@@H]2N3Cc2cc(F)ccc2F)cc1 (stereo partly specified) | / | -84*! | 33
COc1ccc(-c2ccccc2[C@H]2[C@@H](C#N)N(C(=O)NC3CCCCC3)[C@H]2CO)cc1 | / | -90* | 8
C[C@H](CO)N1C[C@H](C)[C@H](CN(C)C(=O)Nc2ccc(C(F)(F)F)cc2)OCCCC[C@H](C)Oc2ccc(NS(=O)(=O)c3ccc(F)cc3)cc2C1=O | 89 | -33 | 1
CCCN1[C@@H]2c3ccc(-c4cccnc4)c(=O)n3C[C@H]1[C@H](CO)[C@H]2C(=O)NC1CCCC1 | / | 30 | -3
CCCC(=O)N1CCC2(CC1)CN(Cc1ccncc1)[C@@H](CO)c1[nH]c3cc(OC)ccc3c12 | / | -91* | 6
C[C@H]1CN([C@@H](C)CO)S(=O)(=O)c2ccc(-c3cncnc3)cc2O[C@H]1CN(C)Cc1ccc(Oc2ccccc2)cc1 | / | 9 | 18
O=C(Nc1ccc(C(F)(F)F)cc1)N1[C@@H]2CNC[C@H]1C2c1ccc(-c2ccccc2)cc1 (stereo partly specified) | / | -29 | -99*!
C[C@H](CO)N1C[C@H](C)[C@H](CN(C)Cc2cccc(C(F)(F)F)c2)Oc2ncc(C#Cc3ccc(F)cc3)cc2C1=O | / | -33 | 9
C[C@H](CO)N1C[C@H](C)[C@@H](CN(C)C(=O)Nc2cccc3ccccc23)Oc2ccc(NC(=O)Nc3ccc4c(c3)OCO4)cc2CC1=O | -10 | -82* | -1
C[C@H]1CN([C@@H](C)CO)C(=O)c2cc(NS(C)(=O)=O)ccc2O[C@@H]1CN(C)S(C)(=O)=O | -52 | 12 | /
COc1ccc2c3c(n(C)c2c1)[C@@H](CO)N(Cc1cc(F)ccc1F)CC31CCN(C(=O)C2CC2)CC1 | / | -81* | 4
CCCC(=O)Nc1ccc2c(c1)OC[C@@H](C)N(Cc1ccncc1)C[C@H](C)[C@@H](OC)CN(C)C2=O | 20 | 3 | 0
COc1ccc(S(=O)(=O)N(C)C[C@H]2OCCCC[C@@H](C)Oc3ccc(NC(=O)c4ccccc4)cc3C(=O)N([C@@H](C)CO)C[C@H]2C)cc1 | 76 | -64 | 11
Cc1noc(C)c1NC(=O)Nc1cccc2c1O[C@H](CN(C)S(=O)(=O)c1ccc(Cl)cc1)[C@@H](C)CN([C@H](C)CO)C2=O | -13 | 11 | -6
O=C(c1ccccn1)N1CC(=O)N2[C@H](C1)[C@@H](c1ccc(C#CCc3ccccc3)cc1)[C@@H]2CO | / | -82* | -4
COc1ccc(-c2ccc3c(c2)[C@@H]2[C@@H](CCN2S(=O)(=O)c2ccc(OC)cc2)[C@@H](CO)N3)cc1 | 39 | 14 | -8

High-throughput results: PubChem BioAssay, Broad Institute
